From ChEMBL document CHEMBL1157539, “Thousands of chemical starting points for antimalarial lead identification” (Nature, 2010)

Tests used:
Assay type in all cases: functional
[1] = tested on: Plasmodium falciparum; test: GSK_TCMDC: Inhibition of Plasmodium falciparum 3D7 in whole red blood cells, using parasite LDH activity as an index of growth. Test compounds present at 2uM
[2] = tested on: Plasmodium falciparum; test: GSK_TCMDC: Inhibition of Plasmodium falciparum Dd2 in whole red blood cells, using parasite LDH activity as an index of growth. Test compounds present at 2uM
[3] = tested on: HepG2; test: GSK_TCMDC: Percent inhibition of human HepG2 cell line. Test compounds present at 10uM.

SMILES | Inhibition [1] [%] | Inhibition [2] [%] | Inhibition [3] [%]
CC[C@H]1CN2CC[C@@H]1C[C@H]2[C@H](O)c1ccnc2ccc(Cl)cc12.Cl | 100 | 98 | 0
COc1c(F)cc(CC(C)NCC(O)c2cccc(Cl)c2)cc1F.Cl (configuration not stated) | 93 | 86 | 0
CC(C)CNCc1cccc(-c2ccc(CN(C(=O)c3cccs3)C3CCN(Cc4ccccc4)CC3)cc2)c1.O=C(O)C(F)(F)F | 85 | 40 | 22
Cc1[nH]c2ccccc2c1C1=CCN(CCCCCC23CCCc4cccc(c42)NC3=O)CC1 (configuration not stated) | 94 | 91 | 11
